# Values joined by “and” are separate entries in the source; they are usually repeats but may differ in a detail not shown here. Equal values may be shown once. For part of these data: Results with a measured potency or affinity are listed apart. Active and inactive are the calls of the source. Unless noted, no rule for the calls is given here.
# Assays:
# [1] = biological target: 6-phosphogluconate dehydrogenase, decarboxylating (Homo sapiens) (UniProt P52209); assay: inhibition of human phosphogluconate dehydrogenase – biochemical, recombinant enzyme, NADPH absorbance, primary screen (AID 1159550;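 active = at least 20% inhibition of 6-phosphogluconate dehydrogenase activity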); settings: recombinant 6PGD, NADPH absorbance 341 nm; at 10 µM; stronger effect = higher value
# [2] = EMT-state selective cytotoxicity in co-culture – imaging, PC-3E GFP, TEM4-18 mCherry, primary screen (AID 1345086;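 active = compounds killing one labelled cell type while sparing the other, by normalised counts and ratio limits, not self-fluorescent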;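 as to all read-outs here: cells exposed to compound for 72 h before imaging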;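 as to red/green cell ratio (normalised): normalised mesenchymal count divided by normalised epithelial count so high means epithelial killing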); settings: PC-3E GFP / TEM4-18 mCherry co-culture, imaging cell counts, at 1 µM; for red/green cell ratio (normalised): actives lie on both sides
# [3] = tested on: Aerobactin synthetase IucA (Klebsiella pneumoniae hvKP1); assay: IucA enzyme inhibition, primary screen, biochemical, Spectrum library (AID 1346200); settings: malachite green pyrophosphate, A620, at 8 µM, stronger effect = lower value;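 also: 100% = wells without compound and 0% = wells lacking enzyme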
# [4] = blockers of polyQ-driven CASP3 activation – cell-based (AID 1583); settings: polyglutamine-induced caspase-3 activation, cell assay; stronger effect = higher value;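 tested at 10 µM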
# [5] = yeast 75Q aggregation reduction – 75Q-TubU reporter (AID 1593); settings: Yeast 75Q polyglutamine aggregation reporter
# [6] = restoration of touch response, mutant HTT neurons – whole organism, C. elegans mechanosensory neurons, N-terminal huntingtin (AID 1599); settings: C. elegans polyQ-huntingtin mechanosensory neurons, stronger effect = higher value
# [7] = blockers of cytochrome c efflux from mitochondria – biochemical, purified mitochondria (AID 1603); settings: stronger effect = lower value;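 also: mouse liver mitochondria challenged with calcium chloride; signal normalized to the plate average as 100%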
# [8] = polyglutamine aggregate formation blockers (AID 1604); settings: polyglutamine-induced protein aggregation inhibition assay; stronger effect = higher value; tested at 2.5 µM
# [9] = glutamate transport activators, MN-1 cells, MN-1 cell line (AID 1612); settings: MN-1 motor neuron cells, stronger effect = higher value;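 also: tested at 1 µM final; 0% = mean of DMSO vehicle wells on each plate; positive means more glutamate uptake than control and negative means less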
# [10] = GFP-Q80 aggregate reduction, neuronal-like cells, cell-based, NGF-treated PC12, GFPQ80 (AID 1614); settings: PC12 NGF-treated GFP-polyQ80 inclusion reduction;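 also: lower means fewer inclusions and 0 means no inclusions at all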
# [11] = 75Q-TubH aggregate inhibition, S. cerevisiae, yeast (AID 1616); settings: S. cerevisiae 75Q-TubH polyglutamine aggregation suppression; stronger effect = higher value
# [12] = compounds altering viability of human ES cells (AID 493140); settings: human embryonic stem cell survival screen; stronger effect = higher value;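 also: cells exposed to compounds for four days before counting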
# [13] = P. berghei load reduction in hepatocytes – cell-based, HepG2, luciferase luminescence, HepG2 viability, primary screen (AID 624349; in the data active = parasite load remaining mostly below about 12%, no sharp cut-off; inactive = mostly above about 10%;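 also: 100% = mean of DMSO negative control wells on the same plate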); settings: P. berghei liver stage in HepG2, luciferase luminescence, concentration not given here; parasite load remaining: stronger effect = lower value; viability: measured here: HepG2 viability without parasites
# [14] = viability loss with induced miR-34 in A549 – imaging, A549 dox-inducible miR-34, nuclei and caspase counts, primary screen (AID 1347080;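 active = compounds whose cell count with miR-34 switched on is under 0.7 times the count with it off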); settings: A549 miR-34 inducible, Hoechst nuclei count, 48 h
# [15] = biological target: Mitogen-activated protein kinase 7 (Homo sapiens) (UniProt Q13164); assay: Gal4-ERK5 driven luciferase induction – cell-based, HTS, primary screen (AID 1508626;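 active = luciferase signal above three times the same-plate solvent-only control wells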;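 also: luciferase driven by Gal4-ERK5 fusion binding five Gal4 sites before minimal TATA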); settings: HeLa Gal4-ERK5 transactivation, 18 h, at 5 µM, stronger effect = higher value
# [16] = galactose survival enhancers in mitochondrial complex I cybrids – cell-based, galactose medium, ATP luminescence, primary screen (AID 1645843;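 active = z-score of at least 1.8 in each of two replicates, scored against plate mean and spread of sample wells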;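 also: positive z means more ATP and so rescue of galactose-driven cybrid death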); settings: complex I mutant cybrid cells, 72 h, stronger effect = higher value
# [17] = biological target: NAD(+) hydrolase SARM1 (Homo sapiens) (UniProt Q6SZW1); assay: blocking NAD cleavage by SARM1 SAM-TIR – cell lysate, NAD-Glo luminescence (AID 1508614;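 active = compound whose remaining NAD level is above about 45 nM, limit read from the data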;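 also: higher remaining NAD means stronger inhibition of SARM1 NADase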); settings: SAM-TIR HEK293T lysate NADase, at 1 µM, stronger effect = higher value
# [18] = MELAS cybrid and Rieske KO viability enhancers – cell-based, MELAS cybrids, Rieske KO mouse fibroblasts, CellTiter-Glo, primary screen (AID 1508586;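 active = mean z-score across replicates of 1.96 or higher in either the MELAS or the Rieske mutant cell line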;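 also: z relative to plate mean and SD of compound and empty wells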); settings: low glucose
# [19] = measured here: epithelial PC-3E GFP cell survival
# [20] = measured here: mesenchymal TEM4-18 mCherry cell survival
# [21] = measured here: relative caspase fold change +Dox/-Dox
# [22] = measured here: total cells with miR-34 induction, stronger effect = lower value
# [23] = measured here: total cells without miR-34 induction
# Sequence of 6-phosphogluconate dehydrogenase, decarboxylating (Homo sapiens) (P52209 whole entry, looked up): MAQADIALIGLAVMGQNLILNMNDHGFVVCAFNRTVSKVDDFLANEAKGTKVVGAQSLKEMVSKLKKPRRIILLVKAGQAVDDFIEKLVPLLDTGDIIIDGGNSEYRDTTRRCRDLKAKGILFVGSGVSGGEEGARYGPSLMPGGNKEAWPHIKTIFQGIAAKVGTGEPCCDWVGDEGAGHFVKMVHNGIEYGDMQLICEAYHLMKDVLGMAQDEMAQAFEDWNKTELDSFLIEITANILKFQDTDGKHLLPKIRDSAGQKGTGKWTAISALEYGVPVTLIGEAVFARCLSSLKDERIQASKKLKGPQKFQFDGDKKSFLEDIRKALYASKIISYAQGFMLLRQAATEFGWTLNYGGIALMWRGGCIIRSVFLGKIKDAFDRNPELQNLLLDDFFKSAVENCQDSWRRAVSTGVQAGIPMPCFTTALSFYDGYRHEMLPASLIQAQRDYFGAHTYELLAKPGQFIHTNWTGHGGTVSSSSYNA
# Sequence of Mitogen-activated protein kinase 7 (Homo sapiens) (Q13164 whole entry, looked up, the tested form may be a part): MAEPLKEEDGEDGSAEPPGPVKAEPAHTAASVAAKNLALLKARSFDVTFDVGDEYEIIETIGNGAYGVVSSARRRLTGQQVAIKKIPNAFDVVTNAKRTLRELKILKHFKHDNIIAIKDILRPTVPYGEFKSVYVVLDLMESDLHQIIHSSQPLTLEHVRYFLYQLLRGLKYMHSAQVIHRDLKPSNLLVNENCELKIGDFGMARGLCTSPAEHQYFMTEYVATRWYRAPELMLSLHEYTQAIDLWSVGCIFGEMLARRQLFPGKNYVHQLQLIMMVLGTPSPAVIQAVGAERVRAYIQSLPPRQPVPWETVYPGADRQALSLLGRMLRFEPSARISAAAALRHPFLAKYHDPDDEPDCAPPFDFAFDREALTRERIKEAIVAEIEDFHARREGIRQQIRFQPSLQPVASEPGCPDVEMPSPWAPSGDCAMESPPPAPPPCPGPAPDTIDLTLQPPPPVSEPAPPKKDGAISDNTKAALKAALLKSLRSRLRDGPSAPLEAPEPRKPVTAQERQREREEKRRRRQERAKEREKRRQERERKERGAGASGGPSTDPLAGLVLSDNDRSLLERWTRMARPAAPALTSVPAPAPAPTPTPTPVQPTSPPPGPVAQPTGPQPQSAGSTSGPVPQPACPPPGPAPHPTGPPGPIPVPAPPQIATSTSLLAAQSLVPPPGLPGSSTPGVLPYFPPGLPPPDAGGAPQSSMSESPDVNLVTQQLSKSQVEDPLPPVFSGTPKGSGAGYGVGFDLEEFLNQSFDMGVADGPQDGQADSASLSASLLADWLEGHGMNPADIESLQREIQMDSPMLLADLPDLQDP
# Sequence of NAD(+) hydrolase SARM1 (Homo sapiens) (Q6SZW1 whole entry, looked up): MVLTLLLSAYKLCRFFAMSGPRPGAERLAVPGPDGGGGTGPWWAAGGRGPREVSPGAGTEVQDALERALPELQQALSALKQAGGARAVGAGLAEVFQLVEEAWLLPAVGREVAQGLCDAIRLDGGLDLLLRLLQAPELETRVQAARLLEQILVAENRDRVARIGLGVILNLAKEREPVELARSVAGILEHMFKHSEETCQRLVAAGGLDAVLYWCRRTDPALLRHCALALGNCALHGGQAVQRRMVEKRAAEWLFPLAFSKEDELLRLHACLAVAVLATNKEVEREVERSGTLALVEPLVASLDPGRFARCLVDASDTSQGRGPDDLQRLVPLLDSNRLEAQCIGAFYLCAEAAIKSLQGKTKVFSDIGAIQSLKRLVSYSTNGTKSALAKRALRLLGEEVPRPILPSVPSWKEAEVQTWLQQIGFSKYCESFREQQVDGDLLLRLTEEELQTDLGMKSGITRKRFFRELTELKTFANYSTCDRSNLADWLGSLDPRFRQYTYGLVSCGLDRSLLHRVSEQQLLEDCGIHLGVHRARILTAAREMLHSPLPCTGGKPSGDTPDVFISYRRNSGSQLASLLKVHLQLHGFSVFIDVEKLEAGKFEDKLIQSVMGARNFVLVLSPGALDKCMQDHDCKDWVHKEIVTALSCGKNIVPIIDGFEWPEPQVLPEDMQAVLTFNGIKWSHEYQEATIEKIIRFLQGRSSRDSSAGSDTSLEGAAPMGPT
compound,measurement,setting,value
O=C1C(Cl)=C(Cl)C(=O)C(Cl)=C1Cl,inhibition,[1],3.96% (inactive)
same,red/green cell ratio (normalised),[2],1.04 (inactive)
same,normalised cell number,[2]; [19],1
same,normalised cell number,[2]; [20],1.04
same,activity remaining,[3],100% (inactive)
O=C(O)CCC1NCC2CC1CN1CCCCC21 (stereo unspecified),inhibition,[1],1.87% (inactive)
same,red/green cell ratio (normalised),"[2]; counts scaled to control wells, 1 = unselective",1.12 (inactive)
same,normalised cell number,[2]; [19],0.9
same,normalised cell number,[2]; [20],1.01
same,activity remaining,[3],120% (inactive)
OC1CCCCC1N1CCC(c2ccccc2)CC1 (stereo unspecified),inhibition,[4],-2.9%
same,score,[5],1.36
same,rescue above control,[6],12.8
same,cytochrome c release ratio,[7],1.15
same,inhibition of aggregation,[8],57.4%
same,glutamate uptake change,[9],-9.45%
same,inclusion score,[10],2
same,aggregation suppression score,[11],1.46
same,survival,[12],2.42 (inactive)
same,parasite load remaining,[13],122% (inactive) and 70.2% (inactive)
same,viability,[13],88.2% and 106%
same,inhibition,[1],1.03% (inactive)
same,red/green cell ratio (normalised),[2],0.98 (inactive)
same,normalised cell number,[2]; [19],1.07
same,normalised cell number,[2]; [20],1.05
same,activity remaining,[3],87.4% (inactive)
same,fold change,[14]; stronger effect = lower value,0.987 (inactive) and 1.03 (inactive) and 0.84 (inactive)
same,fold change,[14]; [21],1.87 and 1.57 and 4
same,cell count,[14]; [22],10100 and 9780 and 10400
same,cell count,[14]; [23],10200 and 9480 and 12300
same,luciferase signal,[15],60 AU (inactive)
same,z-score,[16],0.03 (inactive) and 0.65 (inactive)
ClC1C(Cl)C(Cl)C(Cl)C(Cl)C1Cl (stereo unspecified),inhibition,[4],25.7%
same,score,[5],0.3
same,rescue above control,[6],-3.21
same,cytochrome c release ratio,[7],1.15
same,inhibition of aggregation,[8],69.4%
same,glutamate uptake change,[9],1.02%
same,aggregation suppression score,[11],-0.101
same,parasite load remaining,[13],60.1% (inactive)
same,viability,[13],93.4%
same,inhibition,[1],7.58% (inactive)
same,red/green cell ratio (normalised),[2],1.19 (inactive)
same,normalised cell number,[2]; [19],1.23
same,normalised cell number,[2]; [20],1.47
same,activity remaining,[3],113% (inactive)
same,fold change,[14]; stronger effect = lower value,0.871 (inactive)
same,fold change,[14]; [21],1.71
same,cell count,[14]; [22],10400
same,cell count,[14]; [23],11900
same,remaining NAD,[17],10 nM (inactive)
same,luciferase signal,[15],192 AU (inactive)
N[C@H](CO)Cc1ccccc1,inhibition,[1],1.18% (inactive)
same,red/green cell ratio (normalised),[2],1 (inactive)
same,normalised cell number,[2]; [19],1.16
same,normalised cell number,[2]; [20],1.17
same,activity remaining,[3],102% (inactive)
CN(C)[C@@H]1C(=O)C(C(N)=O)=C(O)[C@@]2(O)C(=O)C3=C(O)c4c(O)ccc(Cl)c4[C@@](C)(O)[C@H]3C[C@@H]12,inhibition,[4],15.6%
same,score,[5],0.9
same,rescue above control,[6],0
same,cytochrome c release ratio,[7],0.82
same,inhibition of aggregation,[8],9.52%
same,glutamate uptake change,[9],10.1%
same,inclusion score,[10],0
same,aggregation suppression score,[11],0.363
same,survival,[12],14.3 (inactive)
same,parasite load remaining,[13],104% (inactive) and 84.9% (inactive) and 79.4% (inactive)
same,viability,[13],73.9% and 86% and 80%
same,inhibition,[1],-12.1% (inactive)
same,red/green cell ratio (normalised),[2],0.9 (inactive) and 1.54 (inactive)
same,normalised cell number,[2]; [19],1.16 and 0.93
same,normalised cell number,[2]; [20],1.04 and 1.43
same,activity remaining,[3],117% (inactive)
same,fold change,"[14]; stronger effect = lower value, cell number ratio, induced over uninduced",0.926 (inactive)
same,fold change,[14]; [21],2.73
same,cell count,[14]; [22],9350
same,cell count,[14]; [23],10100
same,z-score,"[18]; MELAS cybrid survival, CellTiter-Glo 48 h, stronger effect = higher value",-3.64 (inactive)
same,z-score,"[18]; Rieske KO mouse fibroblast survival, CellTiter-Glo 72 h",-1.98
same,remaining NAD,[17],10 nM (inactive)
same,luciferase signal,[15],60 AU (inactive)
